An excerpt weighted towards active compounds, which were near 12% of everything screened.
FMDV antiviral: High Throughput Screening for Foot and Mouth Disease Virus Antivirals | FMDV antiviral cell-based qHTS | Potency, µM (highest dose often 57.9 µM), without a hit: top-dose activity change, negative = inhibition, usual class: inhibitors | 410,000 tested, 1.2% active | AID 1159524, 2015; calls by dose curve; tested in HEK293T cells; further: read-out not given here; potency means the concentration at half of the fitted maximal effect; on the % scale 0 is the no-effect control and ±100 the full control effect; nearly all actives have a fitted effect of over 45% in size
CHX counter: Cycloheximide Counterscreen for Small Molecule Inhibitors of Shiga Toxin; AID 2314, 2010; max response, %; 300,000 tested, 12% active; cell reporter, cycloheximide protein synthesis inhibition counterscreen; in the data active means max response mostly above about 13%, no sharp cut-off; inactive means mostly below about 14%; further: read at 38.3 µM for the half of the compounds with a filed dose; 0% is about no effect
Shiga toxin inh: A qHTS for Small Molecule Inhibitors of Shiga Toxin; Vero cells, Shiga toxin protein synthesis inhibition reporter; inhibition, % at 38.7 µM; 290,000 tested, 9.2% active; AID 2315, 2010; in the data active means inhibition mostly above about 28%, no sharp cut-off; inactive means mostly below about 43%; further: 0% is about no effect
Sm TGR block: qHTS Assay for the Inhibitors of Schistosoma Mansoni Peroxiredoxins | Schistosoma mansoni thioredoxin glutathione reductase (TGR), Q962Y6 | purified TGR, DTNB reduction, TNB absorbance 405 nm | Potency, µM (series often up to 114 µM), for inactives: at the top dose activity change, negative = inhibition, usual class: inhibitors | 360,000 tested, 3% active; active means well fitted inhibition curve with a large enough effect; inconclusive means small, poorly fitted or top-dose-only effect; inactive means no such curve, though single readings can be large or run the other way; further: potency means the concentration at half of the fitted maximal effect; on the % scale 0 is the no-effect control and ±100 the full control effect; nearly all actives have a fitted effect of over 60% in size
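Kinetic colorimetric format: TGR-catalysed, NADPH-driven DTNB reduction monitored via TNB absorbance. Enzyme dispensed at 20 nM; compound exposure 15 min at room temperature before reaction start.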
The depositor's hits bear a star; [ ] = dose if it differs, or a comment.

For COc1cccc(NC(=O)Nc2cc(C(=O)O)ccc2C)c1 the results were FMDV antiviral 6%, CHX counter -3, Shiga toxin inh -4 and Sm TGR block -10%.
Screening Cc1noc(C(=O)Nc2cccc(Cl)c2)c1Cl returned FMDV antiviral 28%, CHX counter 33*, Shiga toxin inh 60* and Sm TGR block -30%.
`CN1C(=O)/C(=C/c2cccn2-c2ccc3ccccc3c2)C(=O)NC1=S` gave FMDV antiviral 28µM*, CHX counter 14, Shiga toxin inh -7 and Sm TGR block 0%.
For Cc1cccc(/C=N/NC(=O)c2ccc(F)cc2)n1 the results were FMDV antiviral 35%, CHX counter 20*, Shiga toxin inh 40* and Sm TGR block 1%.
Screening COc1ccc(NC(=O)Nc2ccc(N(C)C)cc2)cc1 returned FMDV antiviral 41%, CHX counter 30*, Shiga toxin inh 97* and Sm TGR block -18%.
Screening Cc1cccn2c(=O)cc(CSc3nnc(NC(=O)c4ccc(F)cc4)s3)nc12 returned FMDV antiviral 5% and Sm TGR block 4%.
For COc1ccc(OCCC(=O)N2CCCCC2)cc1 the results were FMDV antiviral 32%, CHX counter 27*, Shiga toxin inh 35* and Sm TGR block -11%.
COc1ccccc1/C=N/Nc1nc(C)cc(C)n1 was read as FMDV antiviral 0%, CHX counter 34*, Shiga toxin inh 89* and Sm TGR block 5%.
For CC(=O)NNC(=O)CCn1nnc2ccccc21 the results were FMDV antiviral 3%, CHX counter -3, Shiga toxin inh -9 and Sm TGR block 17%.
`Cn1nc(-c2ccccc2)cc1NC(=O)Nc1ccc(F)cc1` gave FMDV antiviral 27%, CHX counter 11, Shiga toxin inh 45 and Sm TGR block 4%.
Cc1ccc(-c2nnc(SCC(=O)NC(C)(C)C)nc2-c2ccc(C)cc2)cc1 was read as FMDV antiviral -26% and Sm TGR block 4%.
For CSc1cc2c(s1)c1cnn(Cc3ccccc3F)c(=O)c1n2C the results were CHX counter -11 and Shiga toxin inh -12.
Screening O=C1NC(=O)N(Cc2ccco2)C(=O)/C1=C/c1ccc(-c2cccc([N+](=O)[O-])c2)o1 returned FMDV antiviral 32µM*, CHX counter 1, Shiga toxin inh 4 and Sm TGR block 40µM*.
c1ccc(C2Nc3cccc4cccc(c34)N2)cc1 was read as FMDV antiviral 4%, CHX counter -2, Shiga toxin inh 10 and Sm TGR block 8.9µM*.
Screening COC(=O)c1c(C)[nH]c(C=Nc2ccc(OC)cc2)c1C returned FMDV antiviral 7%, CHX counter -3, Shiga toxin inh -4 and Sm TGR block 0%.
`O=[N+]([O-])c1ccc(O)c(/C=N/n2c(CO)nc3ccccc32)c1` gave FMDV antiviral -4%, CHX counter -3, Shiga toxin inh -2 and Sm TGR block 0%.

Screens: PubChem BioAssay, National Center for Advancing Translational Sciences (NCATS)
